# In the library only some 10% were active in any assay of this set; here they are far more common.
# JMJD2A Tudor inh: inhibitors of human JMJD2A Tudor domain; O75164; AlphaScreen JMJD2A-Tudor / H3K4me3 peptide binding; Potency, µM (highest dose often 114 µM), most hits filed as inhibitors; 4.4% of 390,000 active; note: nearly all actives have a fitted effect of over 50% in size
# HP1b chromo inh: inhibitors of HP1-beta chromodomain binding to methylated histone tails | P83916 | AlphaScreen HP1-beta / biotin-H3K9me3 peptide binding | Potency, µM (series often up to 114 µM), most hits filed as inhibitors | 0.56% of 390,000 active; note: nearly all actives have a fitted effect of over 70% in size
# Target sequence (P83916 whole entry, looked up): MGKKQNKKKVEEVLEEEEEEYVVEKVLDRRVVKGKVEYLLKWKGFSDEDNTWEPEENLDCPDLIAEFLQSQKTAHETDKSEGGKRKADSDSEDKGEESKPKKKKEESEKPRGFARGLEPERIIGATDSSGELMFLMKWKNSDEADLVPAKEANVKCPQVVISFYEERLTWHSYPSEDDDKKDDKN
#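 AlphaScreen: HP1-beta (50 nM) preformed 30 min with biotin-H3(1-18)K9me3 peptide (50 nM) in PBS pH 7.4, 0.01% Tween-20. Compound added for 30 min at RT, then streptavidin donor/nickel chelate acceptor beads (10 ug/mL) for 30 min.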
# CtBP-E1A blk: inhibitors of CtBP/E1A interaction. AlphaScreen GST-E1A/His-CtBP binding, 1536-well; active compounds read low. activity change, % (concentration not given with the values). 0.49% of 340,000 active; in the data active = activity change below about -65%; inconclusive = mostly about -30% to -63%
#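 In 5 uL wells, 23 nL compound meets equimolar GST-E1A and His-CtBP (5X stock 125 nM each) for 2 h, 37 °C. Beads (5X, 50 ug/mL) then 1 h, 37 °C, dark.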
# G9a inh: G9a (human) methyltransferase inhibition. Potency, µM (series often up to 102 µM), actives largely listed as inhibitors. Q96KQ7. 8.8% of 350,000 active. G9a H3K9 monomethylation, AlphaScreen, 2 h. AID 504332; note: nearly all actives have a fitted effect of over 75% in size
# Target sequence (Q96KQ7 913-1193 limits assumed): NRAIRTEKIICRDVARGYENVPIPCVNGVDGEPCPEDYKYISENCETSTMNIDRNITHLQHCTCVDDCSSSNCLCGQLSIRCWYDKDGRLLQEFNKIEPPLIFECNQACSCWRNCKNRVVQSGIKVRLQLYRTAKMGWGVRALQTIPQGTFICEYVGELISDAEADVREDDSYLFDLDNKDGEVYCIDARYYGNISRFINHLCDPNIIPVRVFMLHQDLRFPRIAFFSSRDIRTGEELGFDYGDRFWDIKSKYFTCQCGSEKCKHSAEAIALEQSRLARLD
#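 G9a (20 nM) was preincubated 15 min with compound, then reacted 2 h at room temperature with 500 nM biotin-H3K9 peptide and 20 µM SAM. Monomethyl-H3K9 detected by AlphaScreen using anti-H3K9me1 antibody.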
# Six1-Eya2 inh: blocks human Six1 binding to Eya2 | Q15475+O00167 | AlphaScreen GST-Six1/His-Eya2 binding, biochemical; active compounds read low | activity change, % (no concentration beside the values) | 0.56% of 360,000 active | AID 651725; in the data active = activity change below about -65%; inconclusive = mostly about -30% to -63%
#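 Six1/Eya2 binding was read as AlphaScreen signal after compounds were pinned into GST-Six1 plus His-tagged Eya2 (5X stock 250/500 nM) in pH 8.0 Tris/NaCl/TCEP buffer, beads added, then incubated 1 h, 37 C, dark.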
# BAZ2B inh: inhibitors of human BAZ2B bromodomain. 4.4% of 360,000 active. Potency, µM (titrated, usually from 114 µM), most hits filed as inhibitors. Q9UIF8. AlphaScreen BAZ2B-H3K14Ac peptide displacement. AID 504333; note: nearly all actives have a fitted effect of over 60% in size
#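 BAZ2B 50 nM plus b-H3(5-23)K14Ac 50 nM, PBS pH 7.4/0.01% Tween-20, 30 min RT; compound added (max 110 uM), 30 min RT; streptavidin donor/Ni-chelate acceptor beads 10 ug/mL final, 20 min dark; AlphaScreen read.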
# Hits are given with their value; - = inactive; ? = inconclusive; . = no result given; [ ] = another dose, or the depositor's remark. Unless noted, calls come from the whole dose curve; as a rule, active = well fitted inhibition curve with a large enough effect; inconclusive = small, poorly fitted or top-dose-only effect; inactive = no such curve, though single readings can be large or run the other way.
SMILES,JMJD2A Tudor inh,HP1b chromo inh,CtBP-E1A blk,G9a inh,Six1-Eya2 inh,BAZ2B inh
CC(Nc1ccc(-c2nc(-c3ccccn3)no2)cc1[N+](=O)[O-])c1ccccc1 (centres undefined),-,-,.,-,.,-
CCOc1cc(C(=S)N2CCOCC2)ccc1OS(=O)(=O)c1ccccc1,-,-,-,-,-,-
Cc1ccc(C)c(NC(=O)Cn2cnc3nc4c(cc3c2=O)CCCC4)c1,-,-,.,-,.,-
COc1ccc(/C(C)=N/NC(=O)c2cccc(S(=O)(=O)N3CCCC3)c2)c(O)c1,?,-,?,-[2.33 µM],?,2.8µM
Cc1cc(C)c(OCCCCN(C)Cc2ccccc2)c(C)c1,7.1µM,?,.,1.3µM,?,?
O=c1[nH]c2ccccc2c2nc(-c3cccc(S(=O)(=O)N4CCCC4)c3)nn12,-,-,-81.2,-[12.7 µM],-85.5,-
CCOC(=O)c1c(S(=O)(=O)N2CCC(C(=O)Nc3ncccc3C)CC2)c(C)n(C)c1C,-,-,.,-,.,-
CCOC(=O)C1=C(C)N=c2s/c(=C\c3ccc(OCC(=O)O)cc3)c(=O)n2C1c1ccccc1OC (centres undefined),89µM,-,-,-[2.33 µM],-,79µM
O=C(/C=C/c1ccc(F)cc1)NC(=S)NNC(=O)[C@H]1C[C@@H]1c1ccccc1,-,-,.,35µM,-,-
CCCCNc1cc(N2CCN(C3CCCCC3)CC2)c2noc3c2c1C(=O)c1ccccc1-3,?,-,.,?,.,5µM
COCCCNC(=O)CCn1nc(-c2ccc(Cl)cc2)ccc1=O,-,-,-,-[12.7 µM],-,-
COC(=O)[C@H](C)[C@@H]1C[C@@]1(C)[C@@H](NC(=O)OCc1ccccc1)c1ccccc1,-,-,-,-,-,-
N#CC1=C(S)N(c2ccc(F)cc2)C2(CCCCC2)NC1=O,-,-,-,35.5µM,-,?
CCc1nnc(NC(=O)c2ccc(NC(=O)C(C)C)cc2)s1,-,-,-,56µM,-,-
COc1ccc(/C=N/n2cnc3c([nH]c4ccccc43)c2=O)cc1COc1ccccn1,.,.,.,-,.,56µM
COc1cc(/C=N/Nc2nc3ccccc3s2)ccc1OC(=O)c1ccccc1F,?,-,-,-,-,?
CN(C)c1ccc(CNC(=O)C2(C)Cc3c(-c4cccc(C(N)=O)c4)ccnc3O2)cc1 (centres undefined),.,.,-,.,-,.
O=C1NC(=O)/C(=C\c2ccc(O)cc2O)S1,20µM,?,.,18µM,?,28µM
Cc1cc(C)c(C)c(OCC(O)CN2CCN(c3ccccn3)CC2)c1 (centres undefined),-,-,-,79.4µM,-,?
CCC(=O)c1ccc(OCC(=O)Nc2cc(S(=O)(=O)N3CCCCC3)ccc2N2CCN(CC)CC2)cc1,-,-,-,10µM,?,-
C[C@H](CO)N1C[C@H](C)[C@@H](CN(C)S(=O)(=O)c2ccc(F)cc2)Oc2ccc(NC(=O)CCN3CCOCC3)cc2C1=O,-,-,-,.,-,.
CCOC(=O)c1[nH]c(=O)[nH]c1CSc1nc(C)cc(C)n1,-,-,-,?,-,-
O=C1NN(c2ccc(F)c(Cl)c2)C(=O)/C1=C\c1cccc(OC(=O)c2cccs2)c1,79µM,?,-,20µM,-,?
Cc1ccc(Oc2ccc(NC(=O)CSc3n[nH]c(N)n3)cc2)cc1,-,-,-,?,-,-
CC(=O)N1CCCc2cc(S(=O)(=O)N3CCCC(C(=O)N4CCN(c5cc(C)ccc5C)CC4)C3)ccc21 (centres undefined),4µM,-,-,-,-,-
SMILES,JMJD2A Tudor inh,HP1b chromo inh,CtBP-E1A blk,G9a inh,Six1-Eya2 inh,BAZ2B inh
COC(=O)c1cc(NC(=O)c2cccnc2)cc(C(=O)OC)c1,-,-,.,-,-,-
O=S1(=O)C=C(SCCN2CCCCC2)c2ccccc21,-,-,-,50µM,-,-
O=C(/C=C/c1cccs1)N1CCN(c2ccc(O)cc2)CC1,?,?,-,7.94µM,-,-
CN(Cc1cccs1)CC(O)COCc1ccco1 (centres undefined),-,-,-,45µM,-,-
COc1cc(OC)c2ccc(=O)oc2c1C(CC(=O)N1CCCC(C)C1)c1ccc2c(c1)OCO2 (centres undefined),?,-,-,-[12.7 µM],-,50µM
C[C@@H]1C(SC2Cn3cnc[n+]3C2)=C(C(=O)[O-])N2C(=O)[C@H]([C@@H](C)O)[C@@H]12 (some centres undefined),.,.,.,-,.,.
Cc1cc(C)cc(N(CC(=O)N2CCCC2)S(C)(=O)=O)c1,-,-,-,-,-,-
Cc1c(C(=O)N2CCN(c3cccc(Cl)c3)CC2)cccc1[N+](=O)[O-],?,-,-,?,-,?
COCCCNC(=O)C1CCN(C(=O)c2cnn(-c3ccccc3)c2-n2cccc2)CC1,-,-,.,-,.,-

# High-throughput results from PubChem.
